# Measured values reported in the supplement of paper PMC6555819.
# Tests used:
# Experiment in all cases: PBM binding z-score (relative to random genomic background probes); higher = stronger binding; sequences stand for … in GC…GCGATTGACAGCGTAGAATGAAGG
# [1] = test system: FXR:RXRa (NR concentration 270 nM, RXRa partner concentration 90 nM)
# Summary of the method: (§1)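 Custom Agilent 4×180K protein-binding microarrays carried double-stranded probes. Their 34-nt variable regions held direct-repeat seeds, single-nucleotide variants, half-site ablations and random human genomic background sequences. Arrays were incubated 1 h with ligand-free nuclear receptor dimers in PBS pH 7.4, 2% milk, 0.02% Triton X-100, 1 mM DTT, 0.2 mg/mL BSA and 0.4 mg/ml salmon testes DNA. Antibodies against each partner (one per run) detected binding, and scanned fluorescence was regression-normalized. Binding z-scores use random background probes as reference.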
# [2] = test system: LXRa:RXRa (NR concentration 270 nM, RXRa partner concentration 90 nM)
# Summary of the method: as §1
# [3] = test system: LXRa homodimer (NR concentration 270 nM)
# Summary of the method: as §1
# [4] = test system: LXRb:RXRa (NR concentration 270 nM, RXRa partner concentration 90 nM)
# Summary of the method: as §1
# [5] = test system: LXRb homodimer (NR concentration 270 nM)
# Summary of the method: as §1
# [6] = test system: PPARa:RXRa (NR concentration 270 nM, RXRa partner concentration 90 nM)
# Summary of the method: as §1
# [7] = test system: PPARg:RXRa (NR concentration 180 nM, RXRa partner concentration 90 nM)
# Summary of the method: as §1
# [8] = test system: PPARg:RXRa 270nM:90nM, anti-RXR (NR concentration 270 nM, RXRa partner concentration 90 nM)
# Summary of the method: as §1
# [9] = test system: PPARg:RXRa 30nM:10nM, anti-RXR (NR concentration 30 nM, RXRa partner concentration 10 nM)
# Summary of the method: as §1
# [10] = test system: PPARg:RXRa 90nM:30nM, anti-RXR (NR concentration 90 nM, RXRa partner concentration 30 nM)
# Summary of the method: as §1
Sequence,PBM binding z-score [1],PBM binding z-score [2],PBM binding z-score [3],PBM binding z-score [4],PBM binding z-score [5],PBM binding z-score [6],PBM binding z-score [7],PBM binding z-score [8],PBM binding z-score [9],PBM binding z-score [10]
CGAACTAGGTCAAAGGACAGGGAAAGGCGACGTA,4.04,2.31,-0.139,1.77,-0.371,5.35,10.4,8.79,8.45,9.16
TGAATGAGGTCAAAGATCAGGGAACGTGGCGTCG,7.57,6.26,1.74,4.88,2.72,6.45,9.41,8.31,7.23,9.22
AATACAGGGTCACTAGGCCCGAGTAGGTACGAAT,6.16,4.62,0.516,3.53,0.618,5.37,6.32,5.26,2.34,4.04
CGAACGAGGTCAGAACAGGACAGTGAAGGATGAT,5.64,4.06,0.279,2.95,0.317,4.97,4.86,4.15,1.32,3.02
GCTGCTAGGTCAGGTTGGTCGGCTAACGGGTACG,1.01,0.53,-0.245,0.0524,-0.665,1.04,0.113,0.773,-0.581,0.235
CGAACTAGGTCAGAACAGTACAGTGAAGGATGAT,1.08,0.839,0.06,0.623,-0.447,2.86,5.05,4.39,1.99,3.68
CGAACTAGGTCATCGAGGACAGTGAATACATTGA,4.22,2.59,0.3,1.9,-0.0709,4.86,7.79,6.42,4.26,6.2
ATCTGTAGGTTAGGGTCATTCAGAAAGTAGGGAA,4.95,4.18,1.54,4.44,2.08,4.99,4.27,4.32,2.09,3.76
CCTACTGGGCCATTCAGAGGTCATTGATCATATG,2.92,4.32,6.45,3.73,0.365,3.82,2.59,3.24,0.818,2.26
AGAATGAGGTTATACGTAGGTCAGGGAAGAAAGT,3.33,4.18,1.07,3.2,0.0984,4.04,2.84,2.74,0.859,2.05
TAGCCTAGGTCCTTCAGGGGCCAGTATAGAAAGC,-0.77,-0.784,-0.674,-0.628,-0.884,-0.292,-0.229,-0.451,-0.73,-0.359
ATATGTAGGTTAGGGTCATTTAGAAAGTAGGGAA,4.85,3.93,1.62,4.59,1.67,5.67,7.69,6.54,4.42,6.23
CGAACTAGGTCACCAGTACAGTGAAGAGGTTGGA,3.77,2.35,0.174,1.82,0.0155,4.77,8.77,7.17,5.27,6.88
TAGCCTAGGTCATTCAGGGGGCAGTATAGAAAGC,5.76,4.78,2.16,5.66,11,4.6,3.97,4.6,1.89,3.53
CAAACTAGGTCACCAGGACAGTGAAGAGGTTGGA,4.67,2.73,0.391,1.92,0.0732,5.18,9.26,7.14,5.2,7.09
GCTGCTAGGTCAGGTTGGTCAACTAACGGGTACG,1.14,0.685,-0.134,0.695,-0.424,1.46,0.577,0.833,-0.708,0.0771
CTCGAAAGGTCGTGCTCAGGTGAGTACACCAAAC,5.63,3.63,0.149,3.14,0.685,4.94,3.11,4.4,1.61,2.91
CGTCCAAGGTCAGAGAGGTCATTGAATGCCGAGT,6.84,6.1,6.22,5.74,0.491,6.01,4.47,5.05,1.68,3.33
TAGCCTAGGTCATTTGGCCAGTATAGTACGCATC,4.44,3.74,1.16,2.71,1.07,3.48,2.06,2.03,0.424,1.5
CGAACTAGGTAAAAGGACAGTGAAAGGCGACGTA,-0.23,-0.378,-0.301,-0.371,-0.583,3.16,5.26,6.57,5.66,7.51
CGAACTAGGTCTCCAGGACAGTGAAGAGGTTGGA,-0.128,-0.769,-0.494,-0.832,-1.01,0.539,0.908,0.999,-0.187,0.153
TCTAGGAGGACACGAAGGTCAGAGCTTTCCAGAG,1.27,0.762,0.19,0.856,-0.833,2.05,0.882,2.09,2.49,2.5
CGATCTAGGTCACCAGGACAGTGAAGAGGTTGGA,3.81,2.39,0.00222,1.59,-0.455,4.81,8.42,6.67,4.33,6.26
CGAACTAGGTCACCAGGACCGTGAAGAGGTTGGA,3.87,2.36,-0.1,1.5,-0.339,4.88,8.27,6.8,4.02,6.42

Sequence,PBM binding z-score [1],PBM binding z-score [2],PBM binding z-score [3],PBM binding z-score [4],PBM binding z-score [5],PBM binding z-score [6],PBM binding z-score [7],PBM binding z-score [8],PBM binding z-score [9],PBM binding z-score [10]
CCTCGGAGGACAACAGGAGGTCAAAGCTGCCAGA,2.61,4.28,5.15,3.51,0.0871,3.68,1.17,1.56,-0.109,0.958
CGAACTAGGTCAAAGGACGGTGAAAGGCGACGTA,4.04,2.51,-0.304,1.41,-0.584,5.34,9.5,8,7.43,8.82
CGAACTAGGTCAAAGGACAGCGAAAGGCGACGTA,4.22,2.78,-0.185,1.94,-0.366,5.76,10.8,8.88,9.93,10.3
CTTAGTTGGTCAAGGTCACACACGCTATAGGTAC,4.69,4.17,2.15,4.03,1.14,4.51,4.28,4.71,2.33,3.77
ACTAGCAGGCCAAGGGTGACTCAAGATTAGTCCG,-0.498,-0.205,-0.435,-0.119,-1,2.13,4.45,5.29,3.6,5.35
CGTCCAAGGTCACCAGGTCAGTGAAAGCGACGTG,7.52,5.47,1.42,4.08,0.282,6.01,7.61,6.88,3.48,5.87
ATATGTATGTTAGGGTCATTCAGAAAGTAGGGAA,4.58,3.8,1.34,4.19,1.46,4.84,4.3,3.99,1.85,3.4
ATATGTACGTTAGGGTCATTCAGAAAGTAGGGAA,4.38,3.61,0.485,3.96,1.15,4.77,2.68,2.97,1.27,2.07
GATAAAGGGTCAGCTAGAGGCCAGAGTATGGAAA,5.39,3.97,0.0664,3.27,0.0558,5.06,4.3,4.76,2.03,3.31
CGAACTAAGTCAAAGGACAGTGAAAGGCGACGTA,-0.166,-0.175,-0.153,-0.345,-0.704,1.52,2.74,4.16,1.7,3.85
CGAACTAGGCCAAAGGACAGTGAAAGGCGACGTA,-0.669,-0.893,-0.542,-0.756,-1.2,2.97,6.79,6.81,5.3,7.2
CGAACTAGGTGATTGACAGGACAGTGAATAGTAA,0.0682,-0.0591,0.0308,-0.196,-0.394,1.81,2.2,1.57,0.548,1.06
CGAACTAGGTCAAAGGACCGTGAAAGGCGACGTA,3.56,2.39,0.0544,1.48,-0.478,4.99,8.12,6.9,5.98,7.29
AATACAGGGTCATTAGGCCAGAGTAGGTACGAAT,7.31,5.48,2.17,4.27,1.52,5.58,6.71,5.91,2.62,4.89
AGTCAAAGTTCTTCTAGGTAACGTAAGATATGCT,0.261,-0.366,0.0883,-0.0374,0.0414,0.304,0.844,1.16,0.354,0.549
TCTAGTTGGTGACGGAGGTCACACACGACGGGTA,2.59,3.03,1.85,2.9,0.435,3.65,2.52,3.45,3.36,3.36
CCTTACGGGTCACTCCATGTTATAGCATCGGAGT,4.2,4.36,-0.0151,2.66,0.251,4.37,3.24,3.49,0.894,2.33
CCTACGGGGCCAAAGGTCATTGATTCCAATGCTC,5.67,5.59,4.4,5.16,0.715,6.04,11,9.49,8.43,11.1
AGCGAAAGGTCGAAGGTGAGTATACCCACCCGAA,4.1,3.39,-0.15,2.68,-0.267,4.61,4.72,5.09,2.12,4.25
AGTCATAGTTCACTAGGTAACGTAAGATTCAGCT,0.829,1.51,0.415,1.11,0.233,3.01,3.89,3.82,1.59,2.88
CAGCCTAGGTGAGGGCCAGTATAGGAGGAACGTT,-0.516,-0.622,-0.626,-0.617,-1.21,-0.243,0.16,-0.421,-0.568,-0.607
CGTCCAAGGTCAACAGGTCAGTGAAAGCGACGTG,7.08,5.58,1.56,4.45,0.945,5.84,5.65,6.07,2.82,4.88
CCTACAGGGCCAAAGGTCATTGATTCCAATGCTC,5.3,5.24,4.04,4.71,0.781,5.51,8.97,8.45,8.14,9.99
CGAACTAGGTCAACAGGACAGTGAAGAGGTTGGA,3.71,2.37,0.16,1.55,-0.34,4.7,7.52,6.53,4.22,6.18
